Compounds with a hit are over-represented: about 0.71% of the library has one in this group of screens.
CBFb-RUNX1 inh – inhibitors of human CBF-beta and RUNX1 interaction; AlphaScreen CBFb-His/RUNX1-biotin binding, biochemical; Potency, µM (titrated, usually from 59.8 µM), inactives show at the highest dose activity, negative = inhibition, usual class: inhibitors; 230,000 tested, under 10 active; further: % of control where 0% means no effect
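Proteins preincubated together for 20 min at RT before compound addition; 15 min later, nickel and streptavidin beads were added and left 90 min prior to AlphaScreen measurement.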
Epigenetic reg – regulators of epigenetic silencing causing reporter derepression in mouse cells. Potency, µM (titrated, usually from 53.9 µM), without a hit: at the highest dose GFP activation, actives largely listed as activators. murine LDR cells, GFP reporter derepression, 30 h. 280,000 tested, 0.2% active; further: potency means the concentration at half of the fitted maximal effect; % of control where 0% means no effect; nearly all actives have a fitted effect of over 60% in size
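GFP-positive cell count by laser-scanning cytometry (objects 20–120 um) after 30 h, 37 C compound exposure of murine LDR cells; reporter is CMV-GFP integrated at a silenced locus, inducible by HDAC or DNMT inhibitors.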
RGS12 GoLoco inh – RGS12 GoLoco-Gai1 interaction inhibition. P63096. Gai1:RGS12 GoLoco peptide FP, rhodamine, 10 min. Potency, µM (titrated, usually from 61.6 µM), for the others: at the top dose activity, negative = inhibition, actives largely listed as inhibitors. 230,000 tested, 0.44% active. AID 880; active means well fitted inhibition curve with a large enough effect, not every such curve was filed as active; inactive means no such curve, though single readings can be large or run the other way; further: potency means the concentration at half of the fitted maximal effect; on the % scale 0 is the no-effect control and ±100 the full control effect; nearly all actives have a fitted effect of over 30% in size
TexasRed fluor – alters Texas Red total fluorescence, flagging assay interference | TRb/SRC2 Texas Red total fluorescence interference | Potency, µM (doses to about 106 µM), without a hit: at the top dose fluorescence change, negative = quenching | 280,000 tested, 0.29% active | AID 1479; active means well fitted curve in either direction with a large enough effect; inconclusive means small, poorly fitted or top-dose-only effect; further: potency means the concentration at half of the fitted maximal effect; on the % scale 0 is the no-effect control and ±100 the full control effect
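Human TRb ligand-binding domain at 0.6 uM with 20 nM Texas Red SRC2 peptide in Tris buffer containing 1 uM T3 and 5% DMSO, incubated with compound 5 h at ambient temperature. Total fluorescence (555/632 nm) calculated as parallel + 2 × perpendicular.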
TRb-SRC2 inh – TRbeta-SRC2 interaction inhibition | Potency, µM (titrated, usually from 106 µM), inactives show top-dose activity change, negative = inhibition, most hits filed as inhibitors | 280,000 tested, 0.065% active | P10828 | TRbeta-SRC2 peptide binding, fluorescence polarization; receptor liganded with 1 µM T3;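 further: potency means the concentration at half of the fitted maximal effect; plate controls were bound peptide for no effect and peptide without receptor for full effect; nearly all actives have a fitted effect of over 50% in size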
Target sequence (P10828 whole entry, looked up): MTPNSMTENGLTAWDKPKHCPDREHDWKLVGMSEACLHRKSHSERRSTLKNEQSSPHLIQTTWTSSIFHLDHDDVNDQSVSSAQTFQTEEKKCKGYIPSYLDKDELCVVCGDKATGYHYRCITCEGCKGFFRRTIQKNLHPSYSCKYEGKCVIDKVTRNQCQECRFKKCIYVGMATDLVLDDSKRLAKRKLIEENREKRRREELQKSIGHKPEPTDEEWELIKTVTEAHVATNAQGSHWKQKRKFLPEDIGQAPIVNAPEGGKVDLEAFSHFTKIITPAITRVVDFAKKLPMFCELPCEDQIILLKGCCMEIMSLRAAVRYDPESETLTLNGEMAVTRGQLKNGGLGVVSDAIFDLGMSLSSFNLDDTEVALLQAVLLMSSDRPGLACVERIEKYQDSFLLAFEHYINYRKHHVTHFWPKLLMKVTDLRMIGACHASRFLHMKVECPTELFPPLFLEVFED
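Each compound concentration gave % activity, normalized to unbound and bound Texas Red SRC2 controls, from polarization read after 5 hr ambient incubation with T3-loaded human TRb LBD.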
The depositor's hits bear a star; ? = inconclusive; · = no result shown; ! = not confirmed by another sample; [ ] = remark or other dose. Unless noted, the call rests on the fitted dose curve; in most records, active means well fitted curve in the direction sought with a large enough effect; inconclusive means small, poorly fitted or top-dose-only effect, or another doubt; inactive means no such curve, though single readings can be large; an effect the other way counts as inactive or inconclusive.

SMILES	CBFb-RUNX1 inh	Epigenetic reg	RGS12 GoLoco inh	TexasRed fluor	TRb-SRC2 inh
COc1ccc(/C=C(/C(=O)c2ccc(Cl)cc2Cl)n2cncn2)cc1	1%	0%	3%	0%	0%
NS(=O)(=O)c1ccc(NC(=S)NC(=O)c2ccc(-c3ccccc3)cc2)cc1	-4%	3%	-25%	0.32µM*[quencher]	-22%[53 µM]
C/C=C/c1ccc(OCC(=O)Nc2ccc(C(N)=O)cc2)c(OC)c1	1%	0%	8%	0%	-1%
CCOC(=O)c1c(-c2ccccc2)oc2ccc(NS(=O)(=O)c3ccc(C)cc3)cc12	·	3%	·	40µM*[quencher]	-12%
C=C(C)C(=O)OCC[N+](C)(C)C	·	·	·	-1%[201 µM]	0%[201 µM]
Cc1cccc(Cc2c(C)nc3c(-c4ccccc4)c(C)[nH]n3c2=O)c1	·	-1%	·	8.9µM*[quencher]	-6%
COc1cc2nc(/C=C/c3ccc(N(C)C)cc3)sc2cc1SC	?	11µM*	55%	?	-3%
CCC(C(=O)O)c1ccccc1 (centres undefined)	12%	-1%	28µM*	0%	-2%
CC(=O)NCCNc1ncncc1-c1ccc(N(C)C)cc1	·	·	-21%	·	·
N#C/C(=C\c1ccc(O)cc1)c1nc2ccccc2o1	-6%	1%	13%	-3%	3%
CN(C)c1ccc(C(=C2C=CC(=[N+](C)C)C=C2)c2ccc(N(C)C)cc2)cc1	·	-3%	-43%	-10%[201 µM]	100µM*
N=c1n(CC(=O)c2ccc([N+](=O)[O-])cc2)c2ccccc2n1Cc1ccc(Cl)cc1	2%	16µM*	5%	0%	-5%
COCCCNC(=O)c1cccn2c(=O)c3cc4ccccc4cc3nc12	2%	?	4%	-14%	-13%
CC(=O)c1ccc(NC(=O)c2cn3c4c(ccc(Cl)c4c2=O)OC(C)C3)cc1 (centres undefined)	·	2%	·	4%	0%
C[N+](C)(C)CCN(Cc1ccc(Cl)cc1)c1ccccn1	-2%	0%	6.3µM*	-2%	3%
N#CC(C(=O)NC1CCCCC1)=C1CCCCCC1	10%	-2%	3%	-8%	2%
CCSc1ncc(Cl)c(C(=O)Nc2nc3ccc(S(C)(=O)=O)cc3s2)n1	·	-3%	·	35µM*[quencher]	-9%[53 µM]
CCN(CC)c1ccc2cc(-c3nc4ccccc4[nH]3)c(=O)oc2c1	?	2.8µM*	9%	0%	-1%
COc1cc2nc(=S)n3[nH]c(CCn4nc(C)cc4C)nc3c2cc1OC	-3%	5µM*	-8%	-4%	2%
CCCCCCNC(=O)Nc1ccc(S(=O)(=O)Nc2ccc(CCNC[C@H](O)COc3ccc(O)cc3)cc2)cc1	-9%	-1%	-1%	-18%	-2%
CCCCCCCCOC(=O)c1cc(O)c(O)c(O)c1	·	·	·	-3%[201 µM]	5%[201 µM]
O=C(NCCN1C(=O)S/C(=C\c2ccccc2)C1=O)C1CCN(S(=O)(=O)c2cccs2)CC1	-1%	-1%	9%	0%	0%
Oc1ccc(N=Cc2ccc(-c3cccs3)s2)cc1	?	10%	-25%	9%	32µM*
COc1cccc(NC(=O)c2sc3nc(C)c(C(=O)Nc4ccc(C)cc4C)c(-c4ccco4)c3c2N)c1	·	1%	·	-1%	-2%
O=C(O)c1cc(O)c2c(c1)[C@H]([C@H]1c3cc(C(=O)O)cc(O)c3C(=O)c3c(O[C@@H]4OC(CO)C(O)C(O)C4O)cccc31)c1cccc(O[C@@H]3OC(CO)C(O)C(O)C3O)c1C2=O (some centres undefined)	·	-1%	7.9µM*	22µM*[quencher]	?
SMILES	CBFb-RUNX1 inh	Epigenetic reg	RGS12 GoLoco inh	TexasRed fluor	TRb-SRC2 inh
CN(C)c1ccc(/C=C/c2ccc3c4ccccc4ccc3[n+]2-c2ccccc2)cc1	·	7%	71%	13µM*[fluorescent]	?
Cc1csc(NC(=O)c2cc(C)nc3ccccc23)n1	1%	0%	4%	-3%	-13%
CN(C)CCNC(=O)c1ccc(-n2c(=O)c(=O)[nH]c3ccccc32)cc1	·	-6%	·	·	·
CN1CCC(=C2c3ccccc3Sc3ccccc32)CC1	?	-1%	18µM*!	0%	2%
COC(=O)c1c(Cl)nn(C)c1S(=O)(=O)NC(=O)Nc1nc(OC)cc(OC)n1	·	·	·	-3%[201 µM]	0%[201 µM]
CCOC(=O)N1CCN(Cc2nc3cc(NC(=O)c4ccccc4[N+](=O)[O-])ccc3n2C(C)C)CC1	·	0%	·	8.9µM*[quencher]	?
O=C1CCCCCCCCCCC1	·	·	·	0%[201 µM]	-4%[201 µM]

Assay outcomes as filed in PubChem BioAssay.
